From PMC5540273 (PLoS ONE, 2017) come the findings set out here.
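Also: KINOMEscan kinase panel screen.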

The experiment has as its system CLK4. Particulars: concentration: 1 μM, replicates: in singlicate; n = 1.
`CN(C)S(=O)(=O)c1cc(-c2ccc3nccc(-c4cccc(S(N)(=O)=O)c4)c3c2)cnc1N` [GSK1669921]: the “%Inh” value is 54%.

Take `CCS(=O)(=O)c1ccc(OC)c(Nc2nccc(-c3c(-c4cccc(NC(=O)c5c(F)cccc5F)c4)nn4ncccc34)n2)c1` [GSK326180]: the “%Inh” value came to 21%.

For the compound `COc1cc(Nc2nccc(N3CCC(NC(=O)c4cc5ccccc5s4)C3)n2)cc(OC)c1OC` (stereo not shown) [GSK1379760], the “%Inh” value was found to be 13%.

Turning to `Cc1ccc(F)c(C(=O)Nc2cccc(-c3nn4ccccc4c3-c3ccnc(Nc4cccc(F)c4)n3)c2)c1F` [GSK361061], the “%Inh” value stood at 14%.

On to `Clc1ccc(-c2nn3ncccc3c2-c2ccnc(Nc3ccc4c(c3)OCCO4)n2)cc1` [GW829116], for which the “%Inh” value stood at 0%.

`CCCCc1nn2ncccc2c1-c1ccnc(Nc2ccc(N3CCN(C)CC3)cc2)n1` [GW684941]: the “%Inh” value stood at 0%.

Consider `CCn1c(-c2nonc2N)nc2c(C#CC(C)(C)O)ncc(OCCCCN)c21.O=C(O)C(F)(F)F.O=C(O)C(F)(F)F` [GSK507274], for which the “%Inh” value is 43%.

For the compound `O=C(NC1CCN(c2ccnc(Nc3ccc(F)cc3)n2)C1)c1cc2ccccc2s1` (stereo not shown) [GSK1379716], the “%Inh” value is given as 30%.

Take `COc1cc2c(cc1OCCN1CCNCC1)ncc1c3ccc(C#N)cc3[nH]c21`: the “%Inh” value was 91.7%.

For `COc1cc(Nc2nccc(N3CCC(NC(=O)Nc4cccc(C(C)=O)c4)C3)n2)cc(OC)c1OC` (stereo not shown) [GSK1379753], the “%Inh” value is reported as 0%.

As for `O=C(Nc1cccc(-c2nn3ccccc3c2-c2ccnc(Nc3cccc(C(F)(F)F)c3)n2)c1)c1c(F)cccc1F` [GSK292658], the “%Inh” value was determined as 8%.

Regarding `CN(c1ccc(NC(=O)Nc2cc(C(F)(F)F)ccc2F)cc1)c1ccnc(Nc2ccc(S(N)(=O)=O)cc2)n1` [GW809893], the “%Inh” value turned out to be 16%.

Consider `Cc1cccc(NC(=O)Nc2ccc(Oc3ncnc4ccn(C)c34)cc2)c1`, for which the “%Inh” value is listed as 8%.

As to `Cl.c1ccc(-c2ccc3c(Nc4ccc5[nH]ccc5c4)ccnc3c2)nc1` [GW440138], the “%Inh” value came to 19%.

Regarding `CN1CCN(CCCNc2nccc(-c3c(-c4ccc(F)cc4)nn4cc(C(F)(F)F)ccc34)n2)CC1` [GW621581], the “%Inh” value turned out to be 22%.

For `C[C@@H](Oc1cc(-n2cnc3cc(-c4ccnc(NCCS(C)(=O)=O)c4)ccc32)sc1C(N)=O)c1ccccc1Cl` [GSK907232], the “%Inh” value was determined as 47%.

Take `Cc1cccc(Nc2nc(N[C@H]3CCNC3)ncc2C(N)=O)c1.Cl` [GSK2197149]: the “%Inh” value is listed as 33%.

Regarding `CCc1ccc(-c2ccc3c(c2)-c2c(cnn2C)S(=O)(=O)N3C)cc1`, the “%Inh” value turned out to be 10%.

For `COc1cc(Nc2ncc3c(C)nc(-c4cc5ccccc5[nH]4)n3n2)cc(OC)c1OC` [GW869516], the “%Inh” value is 43%.

For `Cc1ccc(S(=O)(=O)Nc2ccc(Nc3nccc(Nc4cccc5[nH]ncc45)n3)cc2)cc1` [GSK581271], the “%Inh” value came out at 87%.

Turning to `COc1ccc(Nc2nccc(NCCNC(=O)c3cc4ccccc4s3)n2)cc1` [GSK1379896], the “%Inh” value turned out to be 0%.

Regarding `CN1CCN(Cc2cccc(-c3ccc4c(Nc5ccc(Oc6ccccc6)cc5)ccnc4c3)c2)CC1` [GW578342], the “%Inh” value was found to be 0%.

Turning to `COc1ccc(Nc2nccc(N3CCC(NC(=O)Nc4cccc(OC)c4)C3)n2)cc1` (stereo not shown) [GSK1379742], the “%Inh” value was 9%.

In the case of `O=C(Nc1n[nH]c2cc(-c3ccoc3)ccc12)C1CC1` [SB-738481], the “%Inh” value was 9%.

Consider `Nc1ncnc2c1nc(-c1ccccc1)n2-c1ccccc1` [SKF-97293], for which the “%Inh” value amounted to 20%.

With `COc1ccc(CNC(=O)NC2CCN(c3ccnc(Nc4ccc(F)cc4)n3)CC2)cc1` [GSK1379788], the “%Inh” value is reported as 0%.

As for `Cc1occc1-c1ncc(OC[C@@H](N)Cc2c[nH]c3ccccc23)cc1-c1ccc2[nH]nc(C)c2c1.O=C(O)C(F)(F)F` [GSK682037], the “%Inh” value is reported as 9%.

On to `c1ccc(-c2n[nH]cc2Nc2ccnc3ccccc23)nc1` [GW694077], for which the “%Inh” value came to 96.5%.

In the case of `O=C(Nc1cccc(-c2nn3ncccc3c2-c2ccnc(Nc3ccccc3)n2)c1)c1c(F)cccc1F` [GSK198271], the “%Inh” value is 8%.

Consider `Nc1n[nH]c2cnc(-c3ccccc3)cc12` [SB-642124], for which the “%Inh” value came to 64%.

Turning to `CC(=O)Nc1nc2cnc(Nc3cc(NC(=O)c4cccc(C5(C#N)CC5)c4Cl)ccc3C)nc2s1`, the “%Inh” value is on record as 10%.

Take `O=C(Nc1n[nH]c2nc(-c3ccc(O)cc3)ccc12)C1CC1` [SB-710363]: the “%Inh” value is given as 15%.

Regarding `Cn1cc(-c2[nH]c3cc(NC(=O)[C@H](N)C4CCCCC4)cc4c3c2C=NNC4=O)cn1`, the “%Inh” value amounted to 55%.

As for `O=C(Nc1cccc(-c2nn3ccccc3c2-c2ccnc(Nc3cccc(F)c3)n2)c1)c1c(F)ccc(F)c1Cl` [GSK357952], the “%Inh” value is reported as 11%.

Take `O=C(Nc1ccccc1F)NC1CCN(c2ccnc(Nc3ccc(F)cc3)n2)CC1` [GSK1379800]: the “%Inh” value is 0%.

In the case of `CSc1cccc2c(-c3ccncn3)c(-c3ccc(F)cc3)nn12` [GW514786], the “%Inh” value is on record as 13%.

As for `COc1ccc(-c2coc3ccc(-c4nnc(SCc5ccc(OC)c(C(F)(F)F)c5)o4)cc23)cc1`, the “%Inh” value is 18%.
